# Source: the supplement of paper PMC11417369
# ± gives the standard deviation of the averaged measurements. The full ranking holds about 25,000 sequences; the median of “ln(normalized median fluorescence intensity)” is about 7.9, and the highest 2% start at about 11. Shown is part of a subset that was picked to be rich in the highest values.
# Tested on: PfAP2-I AP2 domain 3 (GST-tagged)
# Experiment: gcPBM binding intensity (ln(normalized median fluorescence intensity)); higher = stronger DNA binding
# In short: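 Alexa488 anti-GST antibody, scanned at 488 nm, detected GST-tagged P. falciparum DNA-binding domains that had been expressed in E. coli and incubated for 1 h on an Agilent 4 × 180k array. The array carried primer-extended double-stranded 36-bp intergenic genomic probes and negative controls. Binding intensity is the highest Masliner-normalised natural-log median intensity across replicate spots of either orientation of each probe.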
row,Sequence,gcPBM binding intensity (ln)
1,ATGATGTCTTTATATTGTACATATATGAAGACGTTA [XGTACX_site7751],7.79 ± 0.29
2,GTTATATTTAAAATAGTGCAATAAAAATAATAATAT,11.4 ± 0.67
3,ATTATAATGGTAAAGTGTACAAATTTTTATTACACC [XGTACX_site5274],8.49 ± 0.092
4,GACATATATATAAAATGTACATATATATTTACATAT [XGTACX_site7822],7.75 ± 0.33
5,ATAATATTTTAATGCACACACACAAAAAAAAAAAAA [CACACA_site2891],11.2 ± 0.61
6,TGGGAAAAAATATATGCACACCCCCCAAAAAAAAAA [CACACA_site8696],11.5 ± 0.52
7,ATAAATAATTATATATGTACACATTATGAATGGATA [XGTACX_site8336],7.78 ± 0.4
8,TGTATGTTTGGGTGCACACATAAATATTATATATAG [CACACA_site3397],10.5 ± 0.57
9,TTTATTTGGACATATACACACTTAAATATGTTTATT [CACACA_site6021],7.59 ± 0.47
10,AGTAGTCTGGAGAAAAGTACATAGTATCTGGTAGCT [XGTACX_site2027],7.98 ± 0.52
11,TTTCACATATATATGGTGCATATTTTATGTGTAAAT [GTGCAC_site9937],9.95 ± 0.52
12,CTATATTTCGTTGGACGTACAAATGTGATAATTAGG [XGTACX_site3232],8.06 ± 0.46
13,GAAAAAAAAATATCTTGTACTTACATAACTATTGGT [XGTACX_site5326],7.61 ± 0.5
14,CATTAACAAATAAATGCACACATATATATAAATAAT [CACACA_site7892],9.51 ± 0.35
15,TATTTTTTTTTATTTTTTTTTATTTTGTTTTTTTAT [TGCATGCA_negctrl_site315],7.32 ± 0.52
16,TATATATGTATAAGAGTGCATATGCATATATGTATA [GTGCAC_site9692],9.85 ± 0.014
17,CTTTATAAAATAAGAGTGCGTTATATTGAATTGTAT [GTGCAC_site9390],10.9 ± 0.6
18,AAAAAAAAAATTTTCGTGCACATAAGAAAATTTAAA [GTGCAC_site9788],10.3 ± 0.16
19,AATAATATATATATATATATATATAGATATGTATAT [GTGCAC_negctrl_site653],8.04 ± 0.25
20,TTAAAAAATAACAAGGTGCAAATAGGTTTATAAAAT,10.84 ± 0.064
21,GTGGTATAAATTTTATGTACTTAATAACTCATTAAT [XGTACX_site5555],7.79 ± 0.28
22,TATTCGTGCAATAATGGTACACTTATAAATTATTCA [XGTACX_site1430],10.7 ± 0.71

row,Sequence,gcPBM binding intensity (ln)
1,TTCTTGTTCCTGAAAGTGCATATAACAAAAATAACA [GTGCAC_site9635],9.99 ± 0.3
2,TATTTGTATAAATAAAAATAATATATATCAAATAAC [CACACA_negctrl_site218],7.57 ± 0.55
3,AAAAAAAAAAAAAACATACACACATTGAACTTTTAT [CACACA_site3251],8.18 ± 0.54
4,AAGAACCATATTTAAACACACATACCTATATAAATA [CACACA_site7553],7.68 ± 0.53
5,AACTTTTTTATATGCACACATAAACAAGGATATATA [CACACA_site2874],10.1 ± 0.49
6,AAAAATATAATATATGCACACATACATACATATATA [CACACA_site7915],9.06 ± 0.057
7,TTTTTTAAAAGATAATATTTTATTAATGTATTCTCA [GTGCAC_negctrl_site598],7.2 ± 0.55
8,AGTTTGCATATGGAAGTGCATTACCTTGAACATCAT,11.2 ± 0.38
9,TTTTTTTTTTTTTTTTGTACTTATAAAATAACATGT [XGTACX_site134],8.13 ± 0.82
10,TACTTCATATAATTAGCACACAATAATTTCTCATTT [CACACA_site2872],8.31 ± 0.45
11,GAATAATATGGACATACACACATATACATACCTATA [CACACA_site7075],8.07 ± 0.59
12,ATTTTCTTTTCCATAGTGCAATATAATTATCCATCA [GTGCAC_site9547],11.3 ± 0.39
13,GGTCTTCTTAATATACTGCACTGTATACGTATATAA,11 ± 0.61
14,TACATATTGATATATACACACAAAAAAATAAATTCT [CACACA_site6198],7.61 ± 0.54
15,TTGTAATTTATTCAAACACACAATTTGGACCTTTTT [CACACA_site1063],7.45 ± 0.51
16,TTATTAAATTCATAAGTGCATTTATGATTAATTTTT [GTGCAC_site9749],9.86
17,TAAATTTATATATAGGTGCGCAATTTGATAATAGTT [GTGCAC_site9783],9.82 ± 0.19
18,ATATAAAATATGAGTAGTACATATTTTCTCATCTTA [XGTACX_site8595],7.55 ± 0.38
19,TCAATTTGGAACGGTATGCACTAATTTTATATTTTT,9.02 ± 0.19
20,TATGAACTTTTGGGGGTGCCTTAAAATGTATATTCT,11.2 ± 0.53
21,GAAATAATTCGATGTGCATGTAACGTTTCCCCAAAG [TGCATGCA_site122],8.58 ± 0.54
22,ATGGATTATTTTTAAACATGCAGTAGTGATGAAAAA [TGCATGCA_site346],8.36 ± 0.53

row,Sequence,gcPBM binding intensity (ln)
1,ATTTATTTATTGGCACGTACAAATTTGTGTTTTCCA [XGTACX_site6978],8.54 ± 0.53
2,CGGATGAATATATATGCACACATCTTTTGTAAAAAT [CACACA_site3190],9.16 ± 0.11
3,TTTTTTTTTTTAAATACATGCATGTCCTATTTAAAT [TGCATGCA_site494],7.92 ± 0.89
4,ATATATATATATAGTGCACACATATAAAATATATAT [CACACA_site8884],11.5 ± 0.15
5,ATATATATTATATATAGTACTTTTTTGCGCAAATAT [XGTACX_site6849],8.08 ± 0.44
6,TTTAATTTATATTTTGTGCACATCTTATTATATATA [GTGCAC_site9630],10.5 ± 0.21
7,ATATATATATTATATGCACACTAATAAGACTATTTA [CACACA_site5880],9.66 ± 0.11
8,ATTTTTTTTTAATGCAATATATTTTGAAAATTTTAT [CACACA_negctrl_site753],8.62 ± 0.27
9,ATATCTTATAATACGGTGCACTTGACATGAACAACT [GTGCAC_site9987],10.7 ± 0.3
10,AATATAATATAATGCACACATAAACAAAAAAAAAAA [CACACA_site783],11.2 ± 1
11,CATTTATATAAAAGAACACACATATAAAATATTATT [CACACA_site3601],7.66 ± 0.52
12,TGATTATAAAAGTAGGTGCTACAAAAATTACACATT [GTGCAC_site9530],8.7 ± 0.45
13,TATTTTAAAGAGAAAACATGCATTATATAGAACATT [TGCATGCA_site328],7.93 ± 1
14,TAAATTATATTATGCACACTTAAAAATATATTTAAC [CACACA_site3512],10.4 ± 0.49
15,ATATGTAGAAGTAATGCACACATATGTATATATATA [CACACA_site8796],10.8 ± 0.48
16,AAAAATAAAAGGTGTGCACACAAAAATATATATATA [CACACA_site8507],9.74 ± 0.26
17,TTTATATATTTTGTCGTGCACATTTGGAAAATTACA [GTGCAC_site9776],10.8 ± 0.16
18,TAATTAATTTATTAGTTGCACTGTACCATTAGAGTA,9 ± 0.11
19,TTTTTTTTTTTTGTAATACACACCACTATATGTTAT [CACACA_site1844],8.15 ± 0.73
20,ACACATATGACAAATAGTACATAAATATATAAATAT [XGTACX_site7141],7.79 ± 0.28
21,ATAGATATACATATCACACATATATATATATATATA [CACACA_site4985],9.19 ± 0.65
